Only some compounds are listed: those with a hit (about 3.6% of all), similar ones and a draw of the others.
ERb SRC1 inh – blocks coactivator binding to human estrogen receptor beta; TR-FRET ER-beta LBD / SRC1-Cy5 peptide binding; receptor agonist-loaded with 1 µM estradiol; inhibition, % at 25.6 µM; actives 1.3% (n = 86,000); AID 633;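 active means compounds whose percent inhibition of the receptor-coactivator binding signal exceeds about 50% in the single-dose screen, limit read from the data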;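 further: 0% = receptor plus peptide wells without compound and 100% = peptide-only wells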
ERa coact pot – enhances coactivator binding to human estrogen receptor alpha; P03372; TR-FRET ERalpha-LBD/SRC-Cy5 coactivator binding, 2 h; 100 = basal binding, no effect; coactivator binding (% of control), % at 25.6 µM; actives 1.3% (n = 86,000); AID 639; in the data active means activity above about 200%;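 further: binding measured in presence of low estradiol as agonist stimulus; 0% = peptide alone without receptor and 100% = receptor with peptide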
ERa coact inh – ER-alpha (human) coactivator binding inhibition | P03372 | TR-FRET ER-alpha LBD / SRC-1 peptide, estradiol-bound | inhibition, % at 25.6 µM | actives 1.7% (n = 86,000) | AID 629; in the data active means inhibition above about 50%;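 further: 0% = receptor plus peptide control and 100% = peptide only without receptor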
Candida biofilm – kills Candida albicans biofilms | inhibition, % at 6 µM | AID 834 | C. albicans biofilm + clotrimazole, Alamar Blue | actives 0.14% (n = 85,000);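 active means inhibition above 20%; inactive means inhibition below 20%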;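 further: preformed 24 hr biofilms exposed to compound for 48 hr; 0% = biofilm without compound and 100% = blank killed by clotrimazole plus chlorhexidine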
Smad3 FoxH1 inh – blocks human Smad3 binding to FoxH1 peptide. P84022. TR-FRET Smad3/Dy647-FoxH1 peptide binding, europium anti-His. inhibition, % at 25 µM. actives 0.29% (n = 88,000). AID 630;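 active means compounds that reduce the energy-transfer binding signal between the protein and its labelled peptide by more than half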;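 further: 0% = Smad3 plus labelled peptide maximal FRET and 100% = peptide-only background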
Target sequence (P84022 whole entry, looked up): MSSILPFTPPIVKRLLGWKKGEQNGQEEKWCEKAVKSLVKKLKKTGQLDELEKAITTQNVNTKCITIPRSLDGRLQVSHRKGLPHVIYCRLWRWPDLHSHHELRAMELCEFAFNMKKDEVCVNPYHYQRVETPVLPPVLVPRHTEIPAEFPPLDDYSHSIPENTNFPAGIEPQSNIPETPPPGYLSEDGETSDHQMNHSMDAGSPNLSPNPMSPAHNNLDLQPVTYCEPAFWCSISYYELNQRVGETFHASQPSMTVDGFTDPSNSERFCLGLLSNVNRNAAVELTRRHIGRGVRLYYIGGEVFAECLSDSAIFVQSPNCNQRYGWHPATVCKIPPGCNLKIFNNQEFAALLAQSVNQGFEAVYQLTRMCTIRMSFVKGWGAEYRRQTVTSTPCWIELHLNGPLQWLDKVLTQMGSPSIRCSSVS
* marks the source's active call; other numbers are inactive results; [ ] = remark or other dose.

Cc1ccc(C2NC(=O)c3c(sc4c3CCN(C)C4)N2)s1 (centres undefined) was read as ERb SRC1 inh 36, ERa coact pot 29, ERa coact inh 54*[fluorescence artefact?], Candida biofilm 2 and Smad3 FoxH1 inh -25.
Screening COC(=O)c1ccc(CSc2nc3c(cnn3-c3ccc(Cl)cc3)c(=O)[nH]2)o1 returned ERb SRC1 inh -12, ERa coact pot 343*[fluorescence artefact?], ERa coact inh -37, Candida biofilm 7 and Smad3 FoxH1 inh -1.
Screening N=C(N)c1ccc(N=Nc2c(O)ccc3c2[nH]c2ccccc23)cc1 returned Smad3 FoxH1 inh 102*.
For CCOc1ccc(C(C)=O)cc1COc1ccc(-n2cnnn2)cc1 the results were ERb SRC1 inh 23, ERa coact pot 53, ERa coact inh 55*[fluorescence artefact?], Candida biofilm 6 and Smad3 FoxH1 inh -3.
O=C1NN(c2ccc(Cl)c(Cl)c2)C(=O)/C1=C/c1cccc(OC(=O)c2cccs2)c1 was read as ERb SRC1 inh 28, ERa coact pot 66, ERa coact inh 51*, Candida biofilm -3 and Smad3 FoxH1 inh 1.
For Cc1occc1C(=O)Nc1ccccc1NC(=O)c1ccoc1C the results were ERb SRC1 inh 55*, ERa coact pot 116, ERa coact inh 58*, Candida biofilm 5 and Smad3 FoxH1 inh 6.
Screening Cc1ccc2oc(-c3ccc(NC(=O)c4cccnc4)cc3)nc2c1 returned ERb SRC1 inh 31, ERa coact pot 248*, ERa coact inh 2, Candida biofilm 5 and Smad3 FoxH1 inh 11.
COc1cccc(-n2nnc3c(=O)n(Cc4cccc(F)c4)cnc32)c1 was read as ERb SRC1 inh 17, ERa coact pot 269*, ERa coact inh 19, Candida biofilm 6 and Smad3 FoxH1 inh 13.
Screening Cc1cc(C)n(-c2nc3ccccc3c(=O)n2OCCOc2ccccc2)n1 returned ERb SRC1 inh 56*[fluorescence artefact?], ERa coact pot 33, ERa coact inh 7, Candida biofilm 3 and Smad3 FoxH1 inh -7.
O=C(NC(=S)Nc1nc2c(s1)CSc1ccccc1-2)c1ccccc1 was read as ERb SRC1 inh 1, ERa coact pot 179, ERa coact inh 3, Candida biofilm -5 and Smad3 FoxH1 inh 6.
Screening COCCOC(=O)c1c(C)oc2ccc(OCc3cc(C(=O)OC)oc3C)cc12 returned ERb SRC1 inh -4, ERa coact pot 101, ERa coact inh -2, Candida biofilm 1 and Smad3 FoxH1 inh -7.
COc1ccc(-c2noc(CSc3nc(-c4ccccc4)cc(=O)[nH]3)n2)cc1 was read as ERb SRC1 inh 15, ERa coact pot 242*[fluorescence artefact?], ERa coact inh -2, Candida biofilm 1 and Smad3 FoxH1 inh 9.
For COc1cccc(NC(=O)Cn2cnc3sc(C)c(S(=O)(=O)N4CCCCC4)c3c2=O)c1 the results were ERb SRC1 inh 1, ERa coact pot 116, ERa coact inh 6, Candida biofilm 4 and Smad3 FoxH1 inh -2.
For O=C(O)CCn1c(=O)c2ccccc2c2ccccc2c1=O the results were ERb SRC1 inh -3, ERa coact pot 106, ERa coact inh -18, Candida biofilm 5 and Smad3 FoxH1 inh 3.
`O=C(Nc1cccnc1N1CCOCC1)c1cc2ccccc2oc1=O` gave ERb SRC1 inh -13, ERa coact pot 121, ERa coact inh -3, Candida biofilm 2 and Smad3 FoxH1 inh 9.
For COC(=O)c1sc2ncn(-n3c(C)ccc3C)c(=O)c2c1C the results were ERb SRC1 inh -16, ERa coact pot 106, ERa coact inh -6, Candida biofilm 5 and Smad3 FoxH1 inh 60*.
For COC(=O)c1sccc1NC(=O)c1ccco1 the results were ERb SRC1 inh 6, ERa coact pot 101, ERa coact inh -3, Candida biofilm 1 and Smad3 FoxH1 inh -21.
For Brc1ccccc1Cn1c(-c2cscn2)nc2ccccc21 the results were ERb SRC1 inh -4, ERa coact pot 127, ERa coact inh -4, Candida biofilm 5 and Smad3 FoxH1 inh -8.
CC1=NOC(=O)/C1=C\c1ccc(-c2cc(Cl)ccc2Cl)o1 was read as ERb SRC1 inh 7, ERa coact pot 145, ERa coact inh 10, Candida biofilm 3 and Smad3 FoxH1 inh 11.
For CC(C)CN(C(=O)COC(=O)c1cc2c(s1)CCC2)C1CCS(=O)(=O)C1 (centres undefined) the results were ERb SRC1 inh 75*, ERa coact pot 23, ERa coact inh 80*, Candida biofilm 3 and Smad3 FoxH1 inh 6.
CN1CCN(S(=O)(=O)c2ccc(NC(=O)Cc3cccs3)cc2)CC1 was read as ERb SRC1 inh 44, ERa coact pot 72, ERa coact inh 40, Candida biofilm 8 and Smad3 FoxH1 inh 5.
For CN1CCc2c(sc3c2C(=O)NC(/C=C/c2ccco2)N3)C1 (centres undefined) the results were ERb SRC1 inh 54*[fluorescence artefact?], ERa coact pot 43, ERa coact inh 28, Candida biofilm -2 and Smad3 FoxH1 inh -4.
O=C(CSc1nc2ccccc2c(=O)n1CCCC(=O)N1CCCC1)NCc1ccco1 was read as ERb SRC1 inh 5, ERa coact pot 109, ERa coact inh -1, Candida biofilm 9 and Smad3 FoxH1 inh -3.
Screening CN(C)C(CNC(=O)c1cccc(S(=O)(=O)N2CC3(C)CC2CC(C)(C)C3)c1)c1ccco1 (centres undefined) returned ERb SRC1 inh 7, ERa coact pot 83, ERa coact inh 0, Candida biofilm -4 and Smad3 FoxH1 inh 13.
`Cc1ccc(C)c2[nH]c(=O)c(C(c3nnnn3Cc3ccccc3)N3CCc4ccccc4C3)cc12` (centres undefined) gave ERb SRC1 inh 50, ERa coact pot 294*[fluorescence artefact?], ERa coact inh 51*[fluorescence artefact?], Candida biofilm 1 and Smad3 FoxH1 inh 5.
For O=C(CSc1nnc(C23CC4CC(CC(C4)C2)C3)o1)Nc1ccc(N2CCOCC2)c(Cl)c1 the results were ERb SRC1 inh 16, ERa coact pot 134, ERa coact inh 31, Candida biofilm 6 and Smad3 FoxH1 inh 2.
Screening O=C1C2C(c3ccccc3)C=CC(c3ccccc3)C2C(=O)N1C1CCCCC1 (centres undefined) returned ERb SRC1 inh -14, ERa coact pot 84, ERa coact inh 0, Candida biofilm 6 and Smad3 FoxH1 inh 7.
Screening Cc1cccc(OCC(=O)N(C)CCc2ccccn2)c1 returned ERb SRC1 inh 12, ERa coact pot 115, ERa coact inh 2, Candida biofilm 1 and Smad3 FoxH1 inh 13.
Screening CC(C)N1CCc2c(sc(N)c2C#N)C1 returned ERb SRC1 inh 37, ERa coact pot 73, ERa coact inh 28, Candida biofilm 8 and Smad3 FoxH1 inh 6.
`Cc1ccc(C2NC(=O)Cc3ccccc32)cc1` (centres undefined) gave ERb SRC1 inh 4, ERa coact pot 107, ERa coact inh 6, Candida biofilm 5 and Smad3 FoxH1 inh 2.
COc1ccc(-c2ccc(-c3noc(-c4ccccc4OC)n3)c(OC)n2)cc1 was read as ERb SRC1 inh 4, ERa coact pot 231*, ERa coact inh 33, Candida biofilm -8 and Smad3 FoxH1 inh -7.
O=C(CSc1nnc2scc(-c3ccc(Cl)cc3)n12)NCc1ccc2c(c1)OCO2 was read as ERb SRC1 inh 0, ERa coact pot 213*, ERa coact inh 16, Candida biofilm 7 and Smad3 FoxH1 inh -22.
Screening COc1ccc(OC)c(/C(O)=C/C(=O)C(=O)Nc2ccccc2OC)c1 returned ERb SRC1 inh -8, ERa coact pot 91, ERa coact inh -4, Candida biofilm 3 and Smad3 FoxH1 inh -1.
COc1ccc(-c2ccc(-c3noc(-c4ccccc4C)n3)c(OC)n2)cc1 was read as ERb SRC1 inh 23, ERa coact pot 230*[fluorescence artefact?], ERa coact inh -3, Candida biofilm 6 and Smad3 FoxH1 inh 0.

High-throughput results: PubChem, several laboratories
